An excerpt weighted towards active compounds, which were near 10% of everything screened.
p97 ATPase inh = blocks human p97 ATPase activity; P55072; recombinant p97 ATPase, Kinase-Glo ATP luminescence, 3 h; AID 1481; actives 0.42% (n = 220,000); inhibition, % at 8 µM; in the data active = inhibition above about 15%;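 also: 0% = DMSO vehicle and 100% = wells lacking enzyme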
ROMK primary = modulates human ROMK potassium channel activity | B-score at 10 µM | actives 2% (n = 130,000) | Tet-inducible ROMK, thallium flux fluorescence; actives lie on both sides | AID 1918 | P48048;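 active = signal ratio slope over the read window, or its plate-corrected B-score, at least 3 SD from the plate mean, either direction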;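 also: B-score of the F/F0 ratio slope over 7 to 12 s after thallium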
Target sequence (P48048 whole entry, looked up): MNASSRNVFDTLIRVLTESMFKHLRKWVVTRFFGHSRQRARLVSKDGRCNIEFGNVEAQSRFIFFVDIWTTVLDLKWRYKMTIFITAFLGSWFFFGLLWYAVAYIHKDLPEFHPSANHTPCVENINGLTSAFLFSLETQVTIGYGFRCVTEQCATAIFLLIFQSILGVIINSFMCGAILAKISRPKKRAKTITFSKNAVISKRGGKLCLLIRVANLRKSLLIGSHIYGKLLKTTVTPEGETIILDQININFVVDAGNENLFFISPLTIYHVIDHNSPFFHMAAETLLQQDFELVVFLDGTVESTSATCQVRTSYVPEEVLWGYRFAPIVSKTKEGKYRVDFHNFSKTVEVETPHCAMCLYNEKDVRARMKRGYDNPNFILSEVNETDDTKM
PTEN del growth = suppresses growth of cells with PTEN deletion; HCT116 PTEN-null viability, CellTiter-Glo, 60 h; active compounds read low; viability, % at 10 µM; actives 1.2% (n = 140,000); AID 827;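 active = viability at or below a set limit, 4 SD under the median of all tested compounds, cut at about 3.7% in these data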;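 also: PTEN knockout HCT116 line with beta catenin targeted HCT116 as companion control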
bCat KO growth = beta-catenin-lacking colon tumor cell growth suppression | HCT116 beta-catenin knockout viability, CellTiter-Glo, 60 h; active compounds read low | viability, % at 10 µM | actives 1.5% (n = 140,000);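 active = viability at or under a set limit, the compound median less 4 SD, cut at about 6% in these data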;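 also: 0% = Hyamine 1622 control at 20 µM and 100% = untreated cell control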
Insulin prom inh = TRM-6 insulin promoter activity inhibition | TRM-6 cells (human fetal islet line), insulin promoter-eGFP reporter, imaging; reporter expression induced with tamoxifen | inhibition, % at 2 µM | actives 0.9% (n = 130,000);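 active = inhibition above the mean plus 3 SD, with well images judged a real hit on visual review, cut at about 60% in these data, passing the limit was not always enough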
L major viab = inhibitors of Leishmania major promastigote growth. Leishmania major promastigotes, resazurin fluorescence viability. inhibition, % at 10 µM. actives 9% (n = 200,000). AID 1063; in the data active = inhibition above about 50%;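 also: promastigotes grown with compound for 44 hours at 28 °C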
Active calls of the source: *; . = no result given.

SMILES	p97 ATPase inh	ROMK primary	PTEN del growth	bCat KO growth	Insulin prom inh	L major viab
O=C1S/C(=C\C=C\c2ccco2)C(=O)N1c1ccccc1	7	.	55	62	.	45
Cc1cc(=O)[nH]c(SCC(=O)Nc2ccc(F)c([N+](=O)[O-])c2)n1	-1	-0.0029	.	.	.	-8
c1ccc(-c2nnc(-c3ccccn3)c(-c3ccccn3)n2)nc1	-4	.	.	.	.	.
CCOc1cc(-c2cc(-c3ccccc3)nc(N)c2C#N)ccc1O	4	-0.0077	11	10	-3	-3
CCN(CC)S(=O)(=O)c1ccc(N2CCOCC2)c(NC(=O)Cc2ccccc2)c1	-5	.	86	94	.	4
Cc1cc(N2CCN(S(=O)(=O)c3ccc(Cl)c(Cl)c3)CC2)c2ccccc2n1	-12	0.99	.	.	.	74*
Cc1nsc(Nc2ccc([N+](=O)[O-])cc2)c1C#N	1	-1.7	.	.	20	8
COc1ccccc1C(=O)Nc1ccc(N2CCN(S(C)(=O)=O)CC2)cc1	2	-1.2	105	92	-37	56*
CCOC(=O)c1nc(Nc2ccc(N3CCC(C)CC3)cc2)c2ccccc2n1	3	.	.	.	.	53*
CC(=O)c1c(N2CCN(c3ccccn3)CC2)nc(=S)n(-c2ccccc2)c1C	0	0.11	.	.	.	1
COc1ccc2cc3cc(C(=O)NCCN4CCN(Cc5ccccc5)CC4)oc3nc2c1	-10	.	47	41	34	95*
N=c1cc(C2(O)CCCCC2)n2c(nc3ccccc32)s1	-1	-0.55	76	60	47	-3
COc1cc(CO)ccc1OCC(=O)Nc1ccc(Br)cc1	0	-0.72	.	.	.	-5
Cc1cc(C)c2nc(NCCCNC(=S)NCCCN(C)C)c(C#N)cc2c1	-1	-2.8	.	.	.	101*
O=C(NCc1ccco1)c1ccc(COc2ccc(Cl)cc2)cc1	-6	0.72	88	95	-30	50*
CC(Oc1cccc(Cl)c1)C(=O)Nc1ccncc1 (centres undefined)	2	-0.32	.	.	.	-2
O=C(Nc1ccc(NC(=O)c2sc3ccccc3c2Cl)cc1)c1ccco1	8	.	1.5*	1.4*	.	-6
Cc1ccc(-n2c(N)c(C(=O)Nc3ccccc3F)sc2=S)cc1C	-2	0.77	.	.	-17	3
Cc1cc(=O)[nH]c(N/N=C/c2c(C)nn(-c3ccccc3)c2C)n1	4	-0.36	.	.	.	2
Cc1ccccc1NC(=O)CSc1nnc(-c2ccccc2)n1-c1ccccc1	1	.	85	74	28	8
CC1(C)CC(=O)C2=C(C1)OC1=C(C(=O)CC(C)(C)C1)C2c1ccc(O)c([N+](=O)[O-])c1	0	0.1	.	.	0	4
O=C(Nc1cccc(F)c1)N1CCCC(CNS(=O)(=O)Cc2ccccc2)C1 (centres undefined)	6	-0.92	.	.	.	92*
NC(=O)CSc1nc2ccc([N+](=O)[O-])cc2[nH]1	-2	0.3	.	.	-350	1
Cc1ccc(NC(=O)/C(=C\c2cccs2)NC(=O)c2ccccc2)cc1	5	1.5	92	101	-11	83*
O=C(COc1ccccc1)NC(=S)Nc1cccc(NC(=O)c2ccccc2Cl)c1	1	.	99	93	.	-7
SMILES	p97 ATPase inh	ROMK primary	PTEN del growth	bCat KO growth	Insulin prom inh	L major viab
CC(CN1CCOCC1)OC(=O)Cc1ccc(Cl)cc1 (centres undefined)	1	0.11	.	.	.	-9
COc1ccc(S(=O)(=O)N2CCCC2C(=O)Nc2nc3c(s2)CCCC3)cc1 (centres undefined)	6	-0.16	85	84	-90	90*
CCOc1ccc(-n2cc(C(=O)Nc3cccc(OC)c3)c3cc(OC)c(OC)cc3c2=O)cc1	-4	.	88	92	35	66*
O=C(NC1CC2CCCC(C1)N2Cc1ccccc1)C1CCCCC1 (centres undefined)	-1	-0.058	.	.	.	84*
CC(NC(=O)c1sc2ccccc2c1Cl)C1CCCO1 (centres undefined)	-2	.	98	110	-19	45
O=C(CN1C(=O)NC2(CCCCC2)C1=O)NCc1ccc2c(c1)OCO2	3	-0.12	.	.	.	-2
CCOc1ccccc1N1CCN(Cc2cccc(OC)c2O)CC1	1	.	81	74	-20	18
COc1ccc2nc(NC(=O)CN(c3ccc(C)cc3)S(=O)(=O)c3c(C)nn(C)c3C)sc2c1	4	-1.3	60	61	.	80*
COC(=O)C(CC(=O)c1cccc(OC)c1)c1ccc(F)cc1 (centres undefined)	0	-0.91	.	.	27	-3
Cc1cccc(N2CCN(C(=O)c3cc4c(=O)n(C)c5ccccc5c4n3C)CC2C)c1 (centres undefined)	7	.	21	17	.	8
CCOC(=O)C1CCN(CCC(=O)Nc2ccc(C)c(C)c2)CC1	5	0.18	.	.	20	88*
Cc1oc(/C=N/NC(=O)CN(c2ccccc2Br)S(C)(=O)=O)cc1Br	0	.	84	96	20	31
CC1=CC(=O)C(C(C)C)=C/C1=N/OS(=O)(=O)c1ccccc1	6	.	.	.	.	.
CC1=C(C(=O)OC(C)C)C(c2cccnc2)C2=C(CC(C)(C)CC2=O)N1 (centres undefined)	-2	0.27	108	94	-125	92*
Cc1ccc(-n2nc(C)c3c(C(=O)OCC(=O)N(C)C4CCS(=O)(=O)C4)cc(-c4ccccc4)nc32)cc1 (centres undefined)	4	0.45	67	73	-29	-4
CCOc1cc(/C=C(\CC(=O)O)c2nc3ccccc3s2)ccc1OC	-9	0.0097	.	.	33	98*
Cc1ccc(C2OC(=O)c3ccccc32)cc1 (centres undefined)	-3	0.38	90	90	-8	-5
c1ccc(-c2nc(NCCCn3ccnc3)c3oc4ccccc4c3n2)cc1	-3	.	26	25	64	100*
Cc1c(CN(C)C)c2c(n1C)C(=O)c1ccc(Br)cc1-2	0	-1.5	68	68	-43	70*
O=C1C2C3C=CC(C3)C2C(=O)N1/N=C/c1ccc(-c2ccccc2[N+](=O)[O-])o1 (centres undefined)	5	0.05	99	91	7	-3
CCOC(=O)Cn1nc(C)c(NC(=O)COc2ccc(OC)cc2)c1C	4	.	.	.	.	.
COc1ccc(C(=O)N/N=C/c2ccc3cccc(OCc4ccccc4)c3n2)cc1	4	-0.094	47	53	.	65*
COc1ccc(CC(=O)N2CCN=C2SCc2ccc([N+](=O)[O-])cc2)cc1	5	-0.62	.	.	.	76*
Cc1cc(NC(=O)COC(=O)c2ccccc2[N+](=O)[O-])no1	6	1.1	.	.	.	-2
S=C(Nc1cccc(Cl)c1Cl)N1CCC2(CC1)OCCO2	-6	0.25	.	.	44	-4
SMILES	p97 ATPase inh	ROMK primary	PTEN del growth	bCat KO growth	Insulin prom inh	L major viab
COc1cccc2cc(-c3nc(-c4cccs4)cs3)c(=O)oc12	3	-1.9	93	85	45	2
COc1ccc(C(=O)NNC(=O)CN2CCC(n3nnc4cc(F)ccc43)CC2)cc1	2	-0.51	100	83	-11	50*
COc1ccc(CN2CCCCC2c2cccnc2)c(OC)c1C (centres undefined)	-4	0.45	.	.	.	70*
Clc1cccc(COn2c(-c3ccc(Cl)cc3Cl)nc3ncccc32)c1	-3	1.5	56	66	-32	100*
COc1ccc(C)cc1NC(=O)CSc1nnc(CC(=O)Nc2ccccc2C)n1C	5	-0.34	81	87	67*	7
COc1cnc(-c2ccccn2)nc1Oc1c(C)cccc1C	4	-0.056	.	.	-15	72*

Screening data from PubChem.
